Only some compounds are listed: those with a hit (about 2.4% of all), similar ones and a draw of the others.
A3G deaminase = APOBEC3G (human) deaminase inhibition; Q9HC16; recombinant A3G, ssDNA deamination FAM/TAMRA fluorescence; inhibition, % at 20 µM; 0.28% of 330,000 active; AID 493012;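 active means inhibition of at least 40% at 20 µM, with no more than 30% in the related APOBEC3A deaminase screen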;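 further: plate controls were DMSO wells with A3G for no effect and wells lacking A3G enzyme for full effect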
Target sequence (Q9HC16 whole entry, looked up): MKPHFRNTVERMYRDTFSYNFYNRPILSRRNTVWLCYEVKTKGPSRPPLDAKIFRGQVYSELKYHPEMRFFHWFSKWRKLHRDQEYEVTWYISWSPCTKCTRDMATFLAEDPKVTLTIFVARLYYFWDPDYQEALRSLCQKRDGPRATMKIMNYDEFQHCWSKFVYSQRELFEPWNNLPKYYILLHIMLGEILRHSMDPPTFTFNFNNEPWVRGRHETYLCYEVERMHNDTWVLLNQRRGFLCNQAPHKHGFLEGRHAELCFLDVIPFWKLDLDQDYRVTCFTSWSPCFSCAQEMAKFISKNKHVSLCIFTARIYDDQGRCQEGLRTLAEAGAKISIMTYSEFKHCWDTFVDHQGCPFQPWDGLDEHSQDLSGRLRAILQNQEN
APOBEC3A inh = inhibitors of human APOBEC3A DNA deaminase. inhibition, % at 20 µM. recombinant A3A, FAM/TAMRA ssDNA deamination fluorescence. AID 493011. 0.41% of 330,000 active. P31941;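 active means at least 40% inhibition at 20 µM here, with at most 30% in a related deaminase screen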;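 further: plate controls were A3A with DMSO for no effect and wells lacking A3A enzyme for full effect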
Target sequence (P31941 whole entry, looked up): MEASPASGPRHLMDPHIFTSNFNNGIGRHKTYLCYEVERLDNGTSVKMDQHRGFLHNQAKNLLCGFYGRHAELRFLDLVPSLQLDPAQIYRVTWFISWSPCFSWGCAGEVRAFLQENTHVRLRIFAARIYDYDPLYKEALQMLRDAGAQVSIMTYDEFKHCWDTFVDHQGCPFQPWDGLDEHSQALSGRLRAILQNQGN
CR mimetic SO = caloric restriction mimetics inhibiting age-related superoxide in yeast. S. cerevisiae aged cells, superoxide DHE fluorescence; hits give low values. superoxide response (% of plate mean), % at 10 µM. 0.18% of 330,000 active. AID 2690;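 active means superoxide response under a set limit, about three screen SD below normal, cut at about 65% in these data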;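 further: yeast aged for seven days with compound at 30 °C before DHE staining; 100% = average MFI of all compound-treated wells on the plate with controls excluded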
PfM18AAP inh-1 = blocks P. falciparum M18 aspartyl aminopeptidase | AID 1822 | recombinant PfM18AAP, H-Glu-NHMec fluorogenic cleavage | inhibition, % at 7.35 µM | 1.2% of 290,000 active;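 active means inhibition above the campaign mean inhibition over all tested compounds plus 3 SD, cut at about 28% in these data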;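 further: 0% = plate median of test compound wells and 100% = 2 mM ZnCl2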
PfGluPho inh = PfG6PD (Plasmodium falciparum) enzyme inhibition; PfGluPho enzyme, NADPH resazurin-diaphorase fluorescence; inhibition, % at 20 µM; 0.78% of 350,000 active; AID 504690;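 active means inhibition reaching at least a set limit at 20 µM in the primary screen, cut at about 59% in these data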;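 further: 0% = DMSO wells with substrate and 100% = DMSO wells lacking glucose-6-phosphate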
PfM18AAP inh-2 = PfM18AAP inhibition, confirmation | shares compounds with PfM18AAP inh-1 | 28% of 2,400 active | recombinant PfM18AAP, H-Glu-NHMec fluorogenic cleavage | inhibition, % at 7.35 µM | AID 2170;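 active means mean inhibition over replicate wells above the hit cutoff set for the earlier primary screen, cut at about 29% in these data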;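 further: 0% = median of test compound wells and 100% = 2 mM ZnCl2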
CTSL1 confirm = counter-screen for PFM18AAP inhibitors: confirmation of human cathepsin L inhibitors. shares compounds with PfM18AAP inh-1. inhibition, % at 5.96 µM. 2,400 tested, under 10 active. purified cathepsin L1, Z-Leu-Arg-MCA fluorescence;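 active means average inhibition across replicates above the hit cutoff set in the earlier primary screen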;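 further: 0% = median of test compound wells and 100% = Z-Phe-Ala-diazomethylketone 1 µM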
The depositor's hits bear a star; . = not tested or not shown.

SMILES | A3G deaminase | APOBEC3A inh | CR mimetic SO | PfM18AAP inh-1 | PfGluPho inh | PfM18AAP inh-2 | CTSL1 confirm
CCn1ccc(C(=O)NC2C(=O)N3C(C(=O)O)=C(C)CSC23)n1 (stereo unspecified) | -1 | 2 | 102 | 17 | 47 | . | .
CCOC(=O)Nc1ccc(Oc2ccccc2)cc1 | -10 | -2 | 101 | 8 | -7 | . | .
NC(=S)NNc1ccnc2cc(Cl)ccc12 | 17 | 2 | 101 | 55* | 18 | 28* | 4
CN=c1scc(-c2ccc(F)cc2)n1/N=C/c1ccc(O)c(O)c1 | -3 | -2 | . | 54* | 9 | 48* | 3
CC(=O)NN1C(=O)/C(=C2/Sc3ccc(Cl)cc3N2C)SC1=S | -7 | -2 | 125 | 2 | -14 | . | .
O=C(CSc1nc2ccccc2s1)NNC(=O)Nc1ccc(Cl)c(Cl)c1 | -2 | 0 | 116 | 52* | 29 | -22 | 3
O=C(NNc1nc2ccccc2s1)C1CC1 | -1 | -2 | 86 | 56* | -4 | 24 | -3
Cc1cc(C(=O)CSc2nc(N)cc(N)n2)c(C)n1C1CC1 | -12 | -10 | 105 | 36* | 8 | -15 | 2
Cc1nnc(SCc2cc(=O)[nH]c(=S)[nH]2)s1 | -8 | -7 | 130 | 47* | -11 | 16 | 1
COc1ccc(/C(C)=N/Nc2nncc3ccccc23)cc1 | -7 | -4 | 88 | -1 | 15 | . | .
COc1ccc(-c2c(-c3cc(OC)c(OC)c(OC)c3)noc2C)cn1 | 14 | 2 | 96 | -10 | 9 | . | .
Cc1ccc2c(c1)CCCN2S(=O)(=O)c1cccc(C(=O)Nc2ccccc2C(=O)O)c1 | -5 | 5 | 100 | 6 | . | . | .
O=P(O)(c1ccccc1)c1ccccc1O | -3 | -4 | 86 | -1 | 1 | . | .
Cc1ccc(C)c(NC(=O)CCC(=O)N/N=C/c2cccnc2)c1 | -5 | -2 | 77 | 5 | 0 | . | .
O=C(COC(=O)Cc1ccc(Cl)c(Cl)c1)NCCc1ccccc1 | . | . | . | . | 20 | . | .
Oc1c(C(c2ccccc2)N2CCCCC2)sc2ncnn12 (stereo unspecified) | -8 | -5 | 88 | 57* | 8 | -26 | -5
Cc1ccccc1NC(=S)C1=C(O)c2sccc2N(C)S1(=O)=O | -3 | -1 | 166 | 33* | 12 | -47 | 3
Cc1ccc(-n2nc3c(=O)n(CCCC(=O)N4CCC(C(N)=O)CC4)nc(C)c3c2C)cc1 | -3 | 7 | 81 | 0 | 9 | . | .
NNc1nc2ccc(F)cc2s1 | -8 | -2 | 86 | 37* | 25 | 29* | 0
C[C@H](CO)N1C[C@H](C)[C@@H](CN(C)C(=O)Nc2ccc3c(c2)OCO3)Oc2ccc(NS(=O)(=O)c3ccc(F)cc3)cc2C1=O | -8 | -5 | 77 | . | 13 | . | .
CN1CCN(c2oc(-c3ccccc3)nc2S(=O)(=O)c2ccc(Br)cc2)CC1 | 12 | -1 | 96 | -2 | 16 | . | .
CC1OC(OCC2OC(Oc3c(-c4ccc(O)cc4)oc4cc(O)cc(O)c4c3=O)C(O)C(O)C2O)C(O)C(O)C1O (stereo unspecified) | 9 | 5 | 84 | 12 | 17 | . | .
Cc1ccc(C(=O)Nc2ccc3nc(C)sc3c2)s1 | -9 | -2 | 86 | -7 | -3 | . | .
CCOC(=O)c1c(NS(=O)(=O)c2cccc(OC)c2)sc2c1CCC2 | 4 | 2 | 81 | 33* | 25 | -84 | 0
Nc1c(/C=C2/C=CC(=O)C(O)=C2)c(=O)nc2sc(CC(=O)N3CCCC3)nn12 | 7 | 9 | 82 | 63* | -5 | 43* | -2
SMILES | A3G deaminase | APOBEC3A inh | CR mimetic SO | PfM18AAP inh-1 | PfGluPho inh | PfM18AAP inh-2 | CTSL1 confirm
O=C(/C=C/c1ccccc1F)c1cccc([N+](=O)[O-])c1 | 2 | 1 | 114 | 34* | 10 | 4 | 5
COc1cc(CNc2ccc(N3CCCC3)cc2)ccc1OCc1ccccc1 | . | . | 91 | 8 | 54 | . | .
Cc1nc(N/N=C/c2ccc(O)cc2O)cc(N2CCOCC2)n1 | -11 | -3 | 87 | 49* | 45 | 34* | 1
O=[N+]([O-])c1ccc(S(=O)(=O)Nc2ccc(-c3ccccc3)cc2)cc1 | . | . | . | . | -15 | . | .
O=C(Cc1ccccc1[N+](=O)[O-])NCC(O)c1ccc2c(c1)OCO2 (stereo unspecified) | . | . | . | . | 0 | . | .
Cc1cc(S(=O)(=O)Nc2ccc(C(=O)NCc3ccncc3)cc2)ccc1F | -7 | 0 | 97 | . | -18 | . | .
Cc1c(NC(=O)CN2CCN(c3ccc(O)cc3)CC2)c(=O)n(-c2ccccc2)n1C | 6 | 0 | 102 | 39* | 58 | -24 | 3
NC(=S)N/N=C/c1coc2ccc(O)cc2c1=O | -10 | -3 | 88 | 69* | 11 | 42* | 6
COc1ccc(C(=O)NCCCn2nc(C)cc2C)cc1S(=O)(=O)N1CCOCC1 | -10 | -3 | . | . | 10 | . | .
C[C@@H](C(=O)CC(=O)OC(C)(C)C)[C@@H](O)c1ccccc1 | -4 | -1 | 106 | -1 | -5 | . | .
Cc1c(C)c2c(OCC(=O)N3CCC(C(=O)O)CC3)cc3c(c2oc1=O)CCC(C)(C)O3 | 1 | 2 | 70 | -3 | 17 | . | .
Cc1cc(/C=N/Nc2ccc([N+](=O)[O-])cn2)c(C)n1-c1ccc(C(=O)O)cc1 | 7 | 7 | 89 | 50* | 44 | -24 | -2
Cc1cc(SCC(=O)c2ccc(O)c(O)c2)n2nc(C)c(-c3ccccc3)c2n1 | -4 | -1 | 112 | 57* | -26 | 37* | -5
CC(C)(C)C(=O)/C=C/Nc1ccccc1O | -2 | 1 | 122 | 42* | -12 | 3 | -1
COc1ccc(OC)c(CN2CCC(CNC(=O)Nc3cccc(Cl)c3)CC2)c1 | 1 | 5 | 93 | -1 | 14 | . | .
CC(C)(C)c1nnc(N/N=C/c2ccccc2)n(N)c1=O | 0 | 2 | 98 | 47* | -1 | -50 | 3
CCN(CC)c1ccc(C2C3CCCCC3(O)CCN2CC(=O)N2CCCCC2)cc1 (stereo unspecified) | -7 | -17 | 104 | 49* | 7 | -8 | 4
CC(C)CC(NC(=O)/C(=C/c1ccco1)NC(=O)c1ccc(Br)o1)C(=O)O (stereo unspecified) | 2 | 14 | 104 | 3 | -11 | . | .
CCC(CC)C(=O)Oc1c(C(=O)N(C)C)cccc1-c1ccccc1 | . | . | . | . | 0 | . | .
CC1(C)Cc2c(c(N3CCOCC3)nc3sc(C(=O)Nc4ccccc4)c(N)c23)CO1 | -6 | -6 | 108 | 37* | 56 | -45 | 1
CCCCCCOc1ccc(C(=O)n2cnc(N)n2)cc1 | 11 | 28 | 88 | 44* | -4 | 41* | -1
CC(=O)Nc1ccc(NC(=O)Cn2cc3c(n2)CCC(C)C3)cc1 (stereo unspecified) | . | . | . | -7 | . | . | .
COc1ccc(N2CCOCC2)c(NC(=O)c2ccc3c(c2)OCO3)c1 | -11 | -2 | 103 | 5 | -6 | . | .

Bioassay records from PubChem BioAssay.
